# Out of some 310,000 compounds screened, about 14,000 (4.5%) showed an effect of 50% or more. Effects have a minus sign here. For the sample, strong results were picked, then their nearest neighbours and some compounds at random.
# Target: human ether-à-go-go-related gene (hERG) potassium channel (human, UniProt Q12809)
# Assay: primary screen, population patch clamp on CHO cells stably expressing hERG; higher = less effect of the substance
# 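Further: peak tail current of the secondary pulse compared with the same well before compound.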
# Chain of human ether-à-go-go-related gene (hERG) potassium channel (Q12809 whole entry, looked up): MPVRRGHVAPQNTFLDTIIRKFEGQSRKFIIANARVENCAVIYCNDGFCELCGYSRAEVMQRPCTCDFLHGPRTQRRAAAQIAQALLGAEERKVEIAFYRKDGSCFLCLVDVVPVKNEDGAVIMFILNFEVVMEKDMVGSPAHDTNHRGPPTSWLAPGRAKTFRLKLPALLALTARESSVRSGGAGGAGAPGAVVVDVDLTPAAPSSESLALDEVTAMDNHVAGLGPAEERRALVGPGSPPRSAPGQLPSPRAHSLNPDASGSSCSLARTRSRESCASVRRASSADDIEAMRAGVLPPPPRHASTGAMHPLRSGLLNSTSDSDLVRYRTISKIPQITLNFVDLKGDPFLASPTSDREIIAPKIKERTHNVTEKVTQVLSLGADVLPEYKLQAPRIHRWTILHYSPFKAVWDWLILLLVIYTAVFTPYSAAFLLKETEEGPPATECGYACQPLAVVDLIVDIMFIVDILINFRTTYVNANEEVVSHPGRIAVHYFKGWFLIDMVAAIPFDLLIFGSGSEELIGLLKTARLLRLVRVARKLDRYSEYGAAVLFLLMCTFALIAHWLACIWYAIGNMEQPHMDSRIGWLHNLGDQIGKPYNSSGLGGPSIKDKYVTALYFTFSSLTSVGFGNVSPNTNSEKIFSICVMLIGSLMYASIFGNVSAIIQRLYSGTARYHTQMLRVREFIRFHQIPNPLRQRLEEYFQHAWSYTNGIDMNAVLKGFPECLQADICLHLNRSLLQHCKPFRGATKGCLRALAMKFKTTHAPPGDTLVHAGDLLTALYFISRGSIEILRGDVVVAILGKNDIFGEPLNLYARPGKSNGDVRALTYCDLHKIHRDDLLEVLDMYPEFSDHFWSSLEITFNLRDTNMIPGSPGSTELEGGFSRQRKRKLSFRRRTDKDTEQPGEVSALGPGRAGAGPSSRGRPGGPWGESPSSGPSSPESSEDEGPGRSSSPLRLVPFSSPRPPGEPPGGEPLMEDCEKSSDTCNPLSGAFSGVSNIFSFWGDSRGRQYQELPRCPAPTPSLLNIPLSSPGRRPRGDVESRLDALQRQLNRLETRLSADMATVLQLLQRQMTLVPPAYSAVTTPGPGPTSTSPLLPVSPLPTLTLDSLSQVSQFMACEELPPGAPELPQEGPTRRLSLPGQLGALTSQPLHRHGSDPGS
row,Structure (SMILES),"hERG current change (%, negative = inhibition) at 10uM [%]"
1,CCOC(=O)c1ccc(NCc2ccncc2)cc1,-1.66
2,CCn1nnnc1SCC(=O)N1c2ccccc2CCc2ccccc21,2.92
3,COc1ccc(/C=N/NC(=O)c2ccncc2)cc1OC,15.5
4,CCCN(CC1CC1)C(=O)COc1ccccc1C(=O)NCc1ccccc1,-56
5,Cn1c(O)c(N=Nc2nc(-c3ccccc3)cs2)c2ccccc21,-6.78
6,Cn1c(CCN2CCN(c3ccccn3)CC2)nc2cc(NC(=O)COc3ccc([N+](=O)[O-])cc3)ccc21,-5.69
7,Cc1cc(OCC#N)nc(N)n1,3.69
8,Cc1ccc(C(=O)/C=C/NCc2ccc(F)cc2)cc1,-9.71
9,COc1ccc(OC)c(NC(=O)CSc2ccc3nnc(-c4cccnc4)n3n2)c1,-61.1
10,CCN(CC)CCn1c2c(c(SCC(=O)Nc3cc(OC)cc(OC)c3)nc1=O)CCC2,-70.1
11,COC(=O)c1sccc1NC(=O)Nc1cc(OC)ccc1OC,-57.4
12,COCC(=O)N1CCN(c2cccc(Cl)c2)CC1,-8.46
13,O=C(OCc1cc(Cl)ccc1OC(F)F)c1cncc(Br)c1,5.33
14,c1cnc(-c2noc(CN3CCN(C4CCCC4)CC3)n2)cn1,18.7
15,CCOC(=O)C1(Cc2ccccc2)CCN(Cc2ccc3cc(NC(C)=O)ccc3n2)CC1,-68.7
16,S=C(Nc1ccc2cn[nH]c2c1)Nc1ccccc1Cl,-4.68
17,O=C(CNc1cccc(S(=O)(=O)N2CCOCC2)c1)Nc1cccc(Br)c1,-21.6
18,N/C(=N\OC(=O)CSc1ccccc1)c1ccncc1,0.55
19,O=C(Nc1ccccc1)N(Cc1cccnc1)Cc1ccco1,-32.9
20,CN(C)S(=O)(=O)c1cccc(NC(=O)COC(=O)c2cc(=O)c3ccccc3o2)c1,11.3
21,CC(=O)c1ccccc1NS(=O)(=O)c1cccc2nonc12,-52.2
22,Cc1ccccc1CNC(=O)C1CCN(c2nnc(N3CCCC3=O)s2)CC1,19.3

row,Structure (SMILES),"hERG current change (%, negative = inhibition) at 10uM [%]"
1,Cc1nn(-c2ccccc2)c(N)c1-c1ccccc1,5.13
2,CSc1ccc(S(=O)(=O)Nc2ccc(NC(C)=O)cc2)cc1,-11.3
3,Nc1c(-c2cccc(Cl)c2)cnn1-c1ccccc1,-60.3
4,Fc1ccc2nc(N3CCCCC3)sc2c1,5.89
5,CCn1cc(CN2CCC(C(=O)Nc3cccc(-c4cscn4)c3)CC2)cn1,-15.4
6,CCc1c(C)c2cc(Cl)c(O)c(CN(CC)CC)c2oc1=O,0.288
7,C/C=C/c1ccc(OCCCCN2CCN(CC)CC2)c(OC)c1.O=C(O)C(=O)O,-29.5
8,Cc1nc(CN2CCN(C(=O)c3ccc(C(C)(C)C)cc3)CC2)cs1.Cl,-3.25
9,O=C(CN1C(=O)NC2(CCCCC2)C1=O)N1CCN(S(=O)(=O)c2ccc(F)cc2)CC1,4.02
10,Cc1ccc(Cn2nc(C)c(NC(=O)CCCn3nc([N+](=O)[O-])c(Cl)c3C)c2C)cc1,-50.7
11,COc1cc(CN2CCNCC2)cc(OC)c1OC.Cl,5.64
12,COc1ccc(Cn2c(=O)[nH]c3cc(C(=O)Nc4ccccc4C)ccc32)cc1,2.66
13,N#Cc1ccc(Oc2cccc3cccnc23)c([N+](=O)[O-])c1,-79.1
14,N#C/C(=C\c1ccc(OCc2ccc(Br)cc2)cc1)C(=O)Nc1cccc(C(=O)O)c1,17.8
15,CC(CC(=O)N(C)c1c(N)n(Cc2ccccc2)c(=O)[nH]c1=O)c1ccccc1 (stereo not drawn),-23.3
16,O=C(CSc1nccn1-c1ccc(Cl)cc1)N1CCCc2ccccc21,-11.7
17,O=C(C1CCN(c2ncnc3c2nc2n3CCCCC2)CC1)N1CCN(c2ccc(F)cc2)CC1,-51.5
18,Cc1ccc(C(=O)Nc2ccc(CN3CCCCC3)cc2)c(C)c1,-35.2
19,C=CCNC(=S)/N=c1/ccccn1C,-5.42
20,CC(=O)N1CCC2(CC1)CC(=O)c1cc(OCC(=O)N3CCN(C)CC3)ccc1O2,1.86
21,Cc1cc(N2CCN(c3ccccc3)CC2)nc(-c2ccccc2)n1,-30.9
22,CCOC(=O)C1CCN(C(=O)C2CCN(C(=O)c3ccc([N+](=O)[O-])cc3)CC2)CC1,-69.3

row,Structure (SMILES),"hERG current change (%, negative = inhibition) at 10uM [%]"
1,CCC(=O)Oc1ccc2c(c1)OC1(OC(C)=O)OC(C)CC1=C2C (stereo not drawn),-5.19
2,COc1ccc(NS(=O)(=O)c2ccc(O)c(C(=O)OCC(=O)N3CCCCC3)c2)cc1,-7.02
3,O=C(CCc1nnc2ccc(NCc3ccco3)nn12)Nc1ccc(F)cc1,-9.82
4,CCCCCn1c(CCCNC(=O)CC)nc2ccccc21,-65.9
5,COc1ccc(NC(=O)CCN2CCN(S(=O)(=O)c3ccc(F)cc3)CC2)cc1,-6.32
6,CNCCc1ccc(OC)c(OC)c1,19.4
7,CCCC1Cc2c(sc(N)c2C#N)CO1 (stereo not drawn),2.5
8,O=C(CCC(=O)N1CCCC(Nc2ccccc2)C1)c1ccc(F)cc1 (stereo not drawn),-8.8
9,Cc1cc(C(F)F)n2ncc(C(=O)NC3CCCCCC3)c2n1,-11.5
10,O=C(O)C1=C[C@@H](c2ccc(C(F)(F)F)cc2)C[C@@H](OCc2ccc(CO)cc2)O1,16.7
11,COc1cccc2c3c(c(C)nc12)CC(C)O3 (stereo not drawn),-21.9
12,CCNC(=S)N1CCN(CC(=O)Nc2ccc(OC)cc2)CC1,-34.3
13,CCc1nc(Nc2ccccc2F)c2oc3ccccc3c2n1.Cl,6.04
14,O=C(Cn1cc[n+](Cc2ccccc2)c1)c1ccc([N+](=O)[O-])cc1.[Br-],-23.7
15,COc1ccc(CCNC(=O)COC(=O)C2CCCCC2)cc1,7.11
16,CC(C)(C)c1ccc(C(=O)Nc2ccc(O)c3c(=O)cc(-c4cccc(Cl)c4)oc23)cc1,17.7
17,CCOC(=O)C1CCN(c2c(N3CCCC(C(=O)OCC)C3)c(=O)c2=O)CC1 (stereo not drawn),-22.8
18,Cc1cc(C)c2nc(N(CCCN(C)C)C(=O)c3ccc4c(c3)OCCO4)sc2c1.Cl,-51.2
19,COc1cccc(C(=O)OCCN2CCOCC2)c1.Cl,6.33
20,CCc1ccc(CN(C)C(=O)C2CCC(=O)N(Cc3cccc(OC)c3)C2)nc1 (stereo not drawn),-18.8
21,CN(C)Cc1c(O)ccc2occ(C(=O)c3ccc(F)cc3)c12,-69.6
22,COc1ccc(S(=O)(=O)NCC(c2ccco2)N2CCOCC2)cc1 (stereo not drawn),-19.1

row,Structure (SMILES),"hERG current change (%, negative = inhibition) at 10uM [%]"
1,O=C(NCCNC(=O)c1ccc([N+](=O)[O-])cc1)c1ccncc1,12
2,c1ccc(CCNc2ncnc3c2cnn3-c2ccccc2)cc1,-40.5
3,C=CCOc1ccccc1CN1CCC(CO)(CCOc2ccccc2)CC1,-81.9
4,COc1cccc(NC(=O)CCN2C(=O)c3ccccc3Sc3ncccc32)c1,12.7
5,O=C(NCCCn1ccnc1)/C(=C\c1cccnc1)NC(=O)c1ccco1,-0.164
6,CC1CCN(c2nc3ccccc3nc2C(C#N)C(=O)OC2CCCCC2)CC1 (stereo not drawn),11.3
7,C#CC[N+](C)(C)CCCCCCCCCCCC.[Br-],-50.7
8,O=C(C1CCCN(S(=O)(=O)c2cc(Cl)ccc2Cl)C1)N1CCOCC1 (stereo not drawn),-33.2
9,CS(=O)(=O)Nc1ccccc1C(=O)NCc1ccco1,-2.03
10,Cc1cc(OCCCn2ccnc2)cc(C(C)C)c1,-14.4
11,O=S(=O)(c1ccc(F)cc1)N1CCC(n2cnc3ccccc32)CC1,-39.7
12,O=C(CN1C(=O)NC2(CCCCCC2)C1=O)Nc1ccc(S(=O)(=O)N2CCOCC2)cc1,9.75
13,CCOc1ccc(S(=O)(=O)Nc2cccc(C(=O)N3CCN(C(C)=O)CC3)c2)cc1,-14.9
14,Cc1ccc(-c2csc3nc[nH]c(=O)c23)cc1,6.88
15,O=C(O)CSCC(=O)N1CCN(c2ccnc3cc(Cl)ccc23)CC1,9.15
16,Cc1nn(C(C)C(=O)NCCN2CCCC2)c(=O)c2c1sc1ccccc12 (stereo not drawn),1.56
17,Cc1cc(=O)oc2cc(OCC(=O)NC3CCN(Cc4ccccc4)CC3)ccc12,-63.9
18,CCCC(C)c1nc(C(N)=O)c2[nH]c(=O)n(-c3ccc(OC)c(OC)c3)c2n1 (stereo not drawn),12.6
19,NC(=O)c1cccc([N+](=O)[O-])c1,5.64
20,COc1ccc(CN2CCN(S(=O)(=O)c3ccc(F)cc3)CC2)c(OC)c1OC.O=C(O)C(=O)O,-23.4
21,COc1cc(CNC(C)C23CC4CC(CC(C4)C2)C3)ccc1OCC(=O)NC(C)(C)C.Cl (stereo not drawn),-4.99

# Reference: PMC4336329 (PLoS ONE, 2015)
